Bioassay records deposited in PubChem by National Center for Advancing Translational Sciences (NCATS).
Sampled rows, rich in hits. Any-hit rate of the full collection: about 5.2%.
FBPA coupling cs: qHTS Assay for Inhibitors of Fructose-1,6-bisphosphate Aldolase from Giardia Lamblia: Coupling assay counterscreen. coupling enzyme system counterscreen, AmpLite Red fluorescence. activity change, negative = inhibition, % at 58.2 µM, hits read low. actives 0.67% (n = 290,000). AID 2472, 2010; in the data active = activity change below about -30%; also: % is scaled to controls: 0 for no effect and ±100 for the full control effect
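Coupling enzymes only (glyceraldehyde-3-phosphate) + compound, at 57.5 uM final, 10 min RT; add substrate/coupling/AmpLite Red mix, 20 min RT; fluorescence ex 525/em 598 nm. Actives flag coupling-system interference.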
Tau ThT inhib: qHTS for Inhibitors of Tau Fibril Formation, Thioflavin T Binding. Microtubule-associated protein tau (Homo sapiens), P10636. Potency, µM (top dose mostly 57.4 µM), inactives show at the top dose activity, negative = inhibition, hits mostly inhibitors. recombinant tau K18 P301L, heparin-induced fibrillization, ThT fluorescence. AID 1460, 2008. actives 2.1% (n = 270,000); also: potency is read from the fitted curve at half-maximal effect; % is scaled to controls: 0 for no effect and ±100 for the full control effect; nearly all actives have a fitted effect of over 55% in size
Target sequence (P10636 561-689 P618L limits assumed): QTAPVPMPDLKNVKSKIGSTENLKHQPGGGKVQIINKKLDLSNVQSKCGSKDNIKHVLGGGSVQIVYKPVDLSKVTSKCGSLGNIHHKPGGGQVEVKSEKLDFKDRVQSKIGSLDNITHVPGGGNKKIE
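Fibril formation assay: tau K18 P301L at 15 uM with trace Alexa 594 label, heparin inducer 20 uM, pH 7 sodium acetate buffer, 37 C for 6 hr; endpoint ThT signal.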
Tau fibril FP: qHTS for Inhibitors of Tau Fibril Formation, Fluorescence Polarization | actives 0.39% (n = 280,000) | K18 P301L tau heparin fibrillization, Alexa594 FP, 6 h | Microtubule-associated protein tau (Homo sapiens), P10636 | Potency, µM (titrated, usually from 57.7 µM), inactives show at the top dose activity, negative = inhibition, most hits filed as inhibitors; also: potency is read from the fitted curve at half-maximal effect; % is scaled to controls: 0 for no effect and ±100 for the full control effect; nearly all actives have a fitted effect of over 55% in size
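Recombinant K18 P301L […], labeled with Alexa 594 at 0.24 uM over 15 uM unlabeled; heparin inducer 20 uM final; 37 C, 6 hr; FP endpoint.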
Tau fluor counter: Counterscreen qHTS for Inhibitors of Tau Fibril Formation, Fluorescence Polarization; tau K18 P301L Alexa594 fluorescence, heparin fibrillization; Potency, µM (top dose mostly 57.7 µM), inactives show at the highest dose activity change, negative = decrease; actives 0.93% (n = 280,000); also: potency is read from the fitted curve at half-maximal effect; % is scaled to controls: 0 for no effect and ±100 for the full control effect; nearly all actives have a fitted effect of over 55% in size
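Human tau K18 P301L (15 uM unlabeled, 0.24 uM Alexa 594-labeled) in 100 mM sodium acetate pH 7 with 20 uM heparin, 6 hr at 37 C. ThT 30 uM added, 1 hr ambient; Alexa 594 FP and total fluorescence read at 555/632 nm.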
Sfp PPTase inh: qHTS Assay for Inhibitors of Bacillus subtilis Sfp phosphopantetheinyl transferase (PPTase) | 4'-phosphopantetheinyl transferase ffp (Bacillus subtilis), Q9F4F7 | Biochemical Sfp PPTase activity, qHTS | Potency, µM, without a hit: largest response in the series, negative = inhibition, hits mostly inhibitors | actives 3.5% (n = 310,000) | AID 1490, 2009;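 also: the enzyme is Sfp with the accession as filed and its product quenches rhodamine fluorescence; potency is read from the fitted curve at half-maximal effect; 0% = enzyme reaction without inhibitor and -100% = no enzyme wells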
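With Hepes-Na pH 7.6 buffer containing 10 mM MgCl2, Sfp (15 nM) modified BHQ-2-YbbR (12.5 uM) using rhodamine-CoA (5 uM). Two reads 30 minutes apart at 525/598 nm yielded each well's rate.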
Tau TEM fibril: Transmission Electron Microscopy Assay for Inhibitors of Tau Fibrillization | actives 70% (n = 45) | fibril grade (0 = clumped fibrils, 4 = only tiny pieces) (no concentration beside the values) | recombinant tau K18 P301L fibrillization, TEM grading; stronger effect = higher value | shares compounds with Tau ThT inhib | AID 1719, 2009;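 active = compounds whose electron micrographs showed tau fibrils broken into shorter filaments or fragments, graded high on fibril breakup; inconclusive = micrographs gave an unclear fibril picture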
tau sediment: Sedimentation Assay for Inhibitors of Tau Fibrillization | shares compounds with Tau ThT inhib | recombinant tau K18 P301L (four-repeat tau fragment), sedimentation SDS-PAGE densitometry | inhibition, % at 100 µM | actives 50% (n = 110) | AID 1720, 2009; in the data active = inhibition above about 40%; inconclusive = no clear call, values can overlap the other calls; inactive = below about 18%
Sfp PPTase conf: Confirmation qHTS Assay for Inhibitors of Bacillus subtilis Sfp phosphopantetheinyl transferase (PPTase); shares compounds with Sfp PPTase inh; Sfp PPTase enzymatic assay, qHTS titration; Potency, µM (doses to about 114 µM), without a hit: at the highest dose activity change, negative = inhibition, hits mostly inhibitors; actives 79% (n = 380); AID 2701, 2010;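 also: potency is read from the fitted curve at half-maximal effect; plate controls were uninhibited Sfp reaction for no effect and no enzyme control for full effect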
Target sequence (Q9F4F7 whole entry, looked up): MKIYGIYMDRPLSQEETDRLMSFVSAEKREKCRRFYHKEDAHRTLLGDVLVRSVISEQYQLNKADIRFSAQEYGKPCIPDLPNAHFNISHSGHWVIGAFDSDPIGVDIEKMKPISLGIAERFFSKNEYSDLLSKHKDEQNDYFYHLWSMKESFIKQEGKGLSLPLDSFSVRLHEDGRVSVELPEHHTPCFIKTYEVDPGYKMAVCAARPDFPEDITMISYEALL
Active calls of the source: *; ? = inconclusive; / = no result given; [ ] = dose if it differs, or a comment. Unless noted, calls follow the shape of the dose curve; as a rule, active = well fitted curve in the direction sought with a large enough effect; inconclusive = small, poorly fitted or top-dose-only effect, or another doubt; inactive = no such curve, though single readings can be large; an effect the other way counts as inactive or inconclusive.

SMILES | FBPA coupling cs | Tau ThT inhib | Tau fibril FP | Tau fluor counter | Sfp PPTase inh | tau sediment | others
COc1ccccc1CCNC(=O)c1ccc2c(c1)c(C)c(C)n2C | / | ? | 7% | -23% | / | /
CCn1c(CSc2nccn2C)nc2cc(C(=O)O)ccc21 | -36* | 4µM* | ? | -5% | 56µM* | 56* | Tau TEM fibril=3*
COc1cccc([C@@H]2Oc3ccc(Br)cc3[C@H](O)[C@H]2O)c1 | -1 | -1% | 7% | -2% | -17% | /
COCCCn1c(-c2ccc(OC)cc2)nc2c1c(=O)[nH]c(=O)n2Cc1ccccc1 | 1 | / | / | / | 17% | /
O=C1OC(c2ccccc2)=N/C1=C\C=C\c1ccccc1[N+](=O)[O-] | 8 | ? | 2% | -2% | -1% | /
CC(=O)Nc1nc(C)c(-c2csc(Nc3cccc([N+](=O)[O-])c3)n2)s1 | -8 | ? | ? | ? | -8% | 13
Cn1c(C(=O)NCc2cccc(F)c2)cc2cc(S(=O)(=O)N3CCCCC3)ccc21 | / | 5% | -2% | -23% | / | /
Cc1ccccc1C(=O)NC1(C(F)(F)F)N=C(c2ccccc2)N(C2CCCCC2)C1=O (stereo not drawn) | / | -12% | -5% | -16% | / | /
CCC(=O)Nc1cc(-c2nc3cc(C)cc(C)c3o2)ccc1C | / | ? | 4% | -8% | / | /
CC1=NN(c2ccccc2)C(=O)/C1=C/C=C/C=C/N(C)C | -9 | 16µM* | -5% | -27% | ? | /
O=c1oc2ccc3ccccc3c2cc1-c1nnc(Nc2ccc(Cl)cc2Cl)s1 | / | -4% | 0% | -2% | / | /
COc1ccc2[nH]c(=O)c(CNc3cccc(C)c3)cc2c1 | -39* | -8% | 6% | -2% | 10µM* | 85* | Tau TEM fibril=4*
CCc1cccc(CC)c1N(COC)C(=O)Cn1c(CC)nc2ccccc21 | / | -9% | 6% | -5% | / | /
CC(=O)Nc1nc(C)c(-c2csc(Nc3ccc(O)cc3)n2)s1 | -8 | 8.9µM* | -12% | 14µM*[quencher] | 35µM* | ? | Tau TEM fibril=0
O=C(CCCc1ccccc1)N1CCN(C2CCCCC2)CC1 | 1 | / | / | / | 8% | /
Cc1[nH]c(=O)c(C#N)cc1-c1ccncc1 | 3 | -2% | -1% | 3% | 13% | 7
Nc1c(-c2ccccc2)cc[nH]c1=O | / | / | / | / | / | 9
O=C(O)CN1C(=O)/C(=C/c2ccc(-c3cccc(Cl)c3)o2)SC1=S | / | / | / | / | / | 14
COc1cc(/C=C2\SC(=S)N(NS(=O)(=O)c3ccc(C)cc3)C2=O)cc(OC)c1OC | 17 | ? | 6% | -10% | -3% | /
CCOC(=O)c1nn(-c2ccc(C)cc2)c(=O)c2c(N)scc12 | -55* | 14µM* | ? | ? | 3.5µM* | ? | Sfp PPTase conf=19µM*
CN(c1ccccc1)S(=O)(=O)c1nnc(NC(=O)C2CCCCC2)s1 | 2 | 2.5µM* | ? | ? | 25% | 80* | Tau TEM fibril=3*
O=C(Nc1ccc(OC(F)(F)F)cc1)NC1COc2ccccc2C1 (stereo not drawn) | / | -7% | -10% | -9% | / | /
Cc1ccccc1C(=O)N1CCN(c2ccc([N+](=O)[O-])c(NCc3cccnc3)c2)CC1 | 0 | ? | 5% | -8% | -7% | /
O=[N+]([O-])c1ccc(N2CCCCC2)cc1N1CCOCC1 | 1 | ? | -11% | -6% | 14% | /
Oc1ccccc1CNc1cccc2cccnc12 | -22 | 6.3µM* | ? | 16µM*[quencher] | 7.9µM* | 61* | Tau TEM fibril=?;Sfp PPTase conf=42µM*
SMILES | FBPA coupling cs | Tau ThT inhib | Tau fibril FP | Tau fluor counter | Sfp PPTase inh | tau sediment | others
N#Cc1cccc(NC(=O)c2ccc3c(c2)N(Cc2cccc(Cl)c2)C(=O)c2ccccc2S3(=O)=O)c1 | / | 16% | 13µM* | -22% | / | 4
CCOC(=O)c1nn(-c2ccc(F)cc2)c(=O)c2c(N)scc12 | 12 | 1% | 1%[2.34 µM] | -1% | 50µM* | 64*
COC(=O)c1nn(-c2ccc(OC)cc2)c(=O)c2c(N)sc(C)c12 | -52* | ? | 3% | -27% | 35µM* | 44* | Tau TEM fibril=?
COc1ccc(C2CC(=O)Oc3c(C(CCN4CCOCC4)c4ccc5c(c4)OCO5)c(OC)cc(OC)c32)cc1 (stereo not drawn) | 3 | / | / | / | -16% | /
Cc1ccc(C)c(NC(=O)CCCN2C(=O)C(c3ccccc3)Oc3cccnc32)c1 (stereo not drawn) | / | 0% | 4% | 4% | / | /
CCCCc1cc2c(cn1)=C(OC(=O)c1ccco1)C(C)(OC(=O)CC)C(=O)C=2 (stereo not drawn) | -6 | -10%[11.5 µM] | 3%[11.6 µM] | -5%[11.6 µM] | -17% | /
O=C(Cn1c(=O)c(CNc2ccccc2)cc2cc3c(cc21)OCCO3)Nc1ccccc1Cl | / | 8.9µM* | ? | ? | / | 62* | Tau TEM fibril=0
Cc1c(NC(=S)NC(=O)c2cccc3ccccc23)cccc1C(=O)O | 4 | / | / | / | -3% | /
O=[N+]([O-])c1ccc(N/N=C/c2ccccc2O)cc1 | -4 | / | / | / | -9% | /
COc1ccc(CCNC(=O)C(=O)NCC(c2cccs2)S(=O)(=O)c2ccc(C)cc2)cc1 (stereo not drawn) | / | 1% | -14% | -8% | / | /
O=C(O)CC1S/C(=N/N=C/c2ccc(-c3ccc(Cl)cc3[N+](=O)[O-])o2)NC1=O (stereo not drawn) | -9 | 1µM* | 1.6µM* | ? | 40µM* | 74* | Tau TEM fibril=3*
COc1ccc(Cn2c(-c3ccco3)nc3oc4cc(OC)ccc4c(=O)c3c2=O)cc1 | 2 | ? | 1% | -10% | 5% | /
CCOC(=O)CCN1C(=O)[C@H]2[C@H]3[C@H](O)[C@H](O)C/C(=N/OC[C@@H](O)COCc4ccco4)[C@H]3CC[C@@H]2C1=O | -1 | 2%[11.5 µM] | 0%[11.6 µM] | 0%[11.6 µM] | -4% | /
Cc1ccc(C(=O)Nc2nc(=O)n(C(=O)CC(C)C)s2)cc1 | 3 | ? | ? | -12% | 16% | 12
